# Assay outcomes (PubChem BioAssay)
# Hits are enriched below; roughly 1.6% of the tested compounds scored in any of these assays.
# KCNQ2 inh = rat KCNQ2 potassium channel inhibitors, primary screen, cell-based, CHO-K1, FluxOR thallium flux, B-score. Potassium voltage-gated channel subfamily KQT member 2 (Rattus norvegicus), O88943. 20 min; hits give low values. B-score at 10 µM. 1.1% of 310,000 active. AID 2156, 2009;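 active = fluorescence ratio B-score at most minus 3 library SDs, with starting brightness B-score within 2 library SDs, cut at about -5.5 in these data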
# Target sequence (O88943 whole entry, looked up): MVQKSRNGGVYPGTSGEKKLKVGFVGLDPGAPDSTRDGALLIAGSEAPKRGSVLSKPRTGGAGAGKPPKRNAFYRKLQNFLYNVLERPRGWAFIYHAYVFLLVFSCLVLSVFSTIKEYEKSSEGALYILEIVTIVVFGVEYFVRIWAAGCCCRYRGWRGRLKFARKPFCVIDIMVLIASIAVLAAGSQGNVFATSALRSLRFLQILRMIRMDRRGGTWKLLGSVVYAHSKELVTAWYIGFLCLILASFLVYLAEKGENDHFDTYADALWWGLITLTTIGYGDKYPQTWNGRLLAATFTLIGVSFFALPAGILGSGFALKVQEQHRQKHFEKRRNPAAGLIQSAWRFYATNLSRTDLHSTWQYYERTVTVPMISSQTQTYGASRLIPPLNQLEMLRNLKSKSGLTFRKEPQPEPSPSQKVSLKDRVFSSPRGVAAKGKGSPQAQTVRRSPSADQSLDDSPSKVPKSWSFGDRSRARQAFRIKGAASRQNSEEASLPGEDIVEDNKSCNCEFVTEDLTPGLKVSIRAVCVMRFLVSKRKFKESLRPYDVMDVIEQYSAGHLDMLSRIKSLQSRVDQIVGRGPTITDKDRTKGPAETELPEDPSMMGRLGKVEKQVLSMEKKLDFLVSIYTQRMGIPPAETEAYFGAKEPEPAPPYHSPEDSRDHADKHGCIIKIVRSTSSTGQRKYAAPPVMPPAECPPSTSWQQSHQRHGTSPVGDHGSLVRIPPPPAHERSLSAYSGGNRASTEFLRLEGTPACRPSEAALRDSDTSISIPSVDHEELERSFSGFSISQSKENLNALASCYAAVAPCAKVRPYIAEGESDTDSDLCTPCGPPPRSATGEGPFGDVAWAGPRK
# KCNQ2 enhance = potentiators of rat KCNQ2 potassium channel. Potassium voltage-gated channel subfamily KQT member 2 (Rattus norvegicus), O88943. CHO-K1 KCNQ2, FluxOR thallium flux fluorescence; hits give high values. B-score at 10 µM. 0.54% of 310,000 active. AID 2239, 2010;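 active = fluorescence ratio B-score at least 3 SD of library B-scores, with initial fluorescence B-score within 3 of them, cut at about 5.3 in these data; same plate scores as AID 2156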;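 also: B-score of peak minus minimum over baseline fluorescence ratio after K+ and Tl+ stimulus; positive B-score means potentiation of KCNQ2 with more thallium influx and brighter signal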
# Numbers stand for hits; 0 = inactive; - = no result shown.
SMILES,KCNQ2 inh,KCNQ2 enhance
CC1CCN(c2c([N+](=O)[O-])nn(-c3ccc4c(c3)OCCO4)[n+]2[O-])CC1,-5.6,0
Cc1ccccc1NC(=O)CSc1nnc(-c2ccoc2C)n1CCc1ccccc1,-5.55,0
O=C1OCC(c2ccccc2)=C1c1ccccc1,0,0
Clc1cccc(-c2nnc(SC/C=C/c3ccccc3)n2Cc2ccco2)c1,-8.3,0
CC(C)On1c(SCC(=O)N(C)C)nc2ccccc2c1=O,0,0
O=C(CSc1nc2ccccc2n1Cc1ccccc1)N/N=C/c1ccccc1C(=O)O,0,0
C#CC(CC)(CC)NC(=O)NC1CCCCC1,0,-
Cc1ccc2nc(N/N=C/c3ccccc3C#N)nc(-c3ccccc3)c2c1,-6,0
Cc1sc2ncnc(NCC(O)c3ccc([N+](=O)[O-])cc3)c2c1C (stereo unspecified),0,0
CCN(CC)C(=O)CSc1nc2ccccc2c(=O)n1-c1cccc(OC)c1,0,-
CN(CC(=O)NC(c1ccccc1)c1ccccc1)Cc1nc2ccccc2c(=O)[nH]1,-6.6,0
Cn1ccnc1SCC(=O)Nc1ccc(Br)cc1C(F)(F)F,0,0
Cc1cc(C)c2c(=O)n(CC(=O)NC3CCCC3)sc2n1,0,0
COc1ccc(CN(C)CC(O)COc2ccc(C(=O)c3ccccc3)cc2)c(OC)c1OC (stereo unspecified),0,-
Cc1ccccc1Nc1nc(N)nc(COC(=O)CCS(=O)(=O)c2ccccc2)n1,0,0
CCOC(=O)/C(=C\c1ccccc1)C(=O)c1cc(C(C)=O)c(Nc2ccccc2)s1,-8.1,0
C=CCc1cccc(/C=N/NC(=O)CNc2ccccc2OC)c1O,0,6.2
Cc1cc(C)c(S(=O)(=O)N2CCCCC2)c(C)c1N(C)S(=O)(=O)c1ccc(Cl)cc1,0,-
NC(=O)CC(NC(=O)Cc1cccc2ccccc12)c1ccc(N2CCc3ccccc3C2)c([N+](=O)[O-])c1 (stereo unspecified),0,0
CC(C)OCCCn1c(=O)c2ccccc2n2c(CCC(=O)NC3CCN(Cc4ccccc4)CC3)nnc12,-6,0
CC1(C)CC(=O)C(C(C2=C(O)CC(C)(C)CC2=O)c2cccs2)C(=O)C1 (stereo unspecified),0,6.2
Cn1cc([C@@H]2C[C@H]3CN(Cc4cccc(Cl)c4)C(=O)[C@]34CCCN24)c2ccccc21,0,-
COc1ccc(CC(=O)Nc2ccccc2N2CCCC2)cc1OC,0,0
CCOC(=O)CCc1c(C)nc2c(c(C)nn2C(C)(C)C)c1C,-7.8,0
C/C(=N\Nc1nc(C)c(C)s1)c1ccc([N+](=O)[O-])cc1,0,5.4
SMILES,KCNQ2 inh,KCNQ2 enhance
CCCC(=O)N(C1CC(C)C(C#N)(C#N)C1(C#N)C#N)N(C)C (stereo unspecified),0,11
C=CCOC(=O)C1=C(C)NC(SC)=C(C#N)C1c1ccc(OCC)cc1 (stereo unspecified),0,-
Cc1cc(C)n2nnnc2n1,0,-
COc1ccc(N2CCN(C(=O)CCc3nnc4ccc(N5CCOCC5)nn34)CC2)cc1,0,-
CS/C(N)=N/S(=O)(=O)c1ccc(NC(C)=O)cc1,0,0
CCCN1CC=C2C(C#N)=C(N)C(C#N)(C#N)C(c3cccc(OC)c3OC)C2C1 (stereo unspecified),0,-
CN1CCN(C2=Cc3ccc(Cl)cc3Sc3ccc(F)cc32)CC1,0,-
COc1cccc(NC(=O)[C@H](C)NC(=O)C2CCN(S(=O)(=O)c3ccc(C)cc3)CC2)c1,0,0
CCCOC(=O)C1C2C=C[C@]3(CN(CCc4ccccc4)C(=O)[C@H]13)O2 (stereo partly specified),0,0
Cc1cc(C)cc(NC(=O)C2(c3ccccc3)CC2(Cl)Cl)c1 (stereo unspecified),-6.29,0
COc1cccc(C2c3c(oc4ccc(Cl)cc4c3=O)C(=O)N2c2cc(C)on2)c1OC (stereo unspecified),-7.2,0
Cc1ccc(S(=O)(=O)N(CC(=O)NCc2ccco2)Cc2ccc(F)cc2)cc1,-7.28,0
CSc1ncc(C(=O)Nc2cc(C)ccc2C)c(C)n1,0,-
O=C1CC(=C(c2ccccc2)c2ccccc2)C(=O)N1CCCN1CCN(c2cccc(Cl)c2)CC1,0,-
CCCCc1cc(=O)oc2cc(C)cc(OCC(=O)NC(Cc3ccc(Cl)cc3)C(=O)O)c12 (stereo unspecified),0,-
CN(CCCN1CCOCC1)C(=O)c1cc(COc2cccc(C(F)(F)F)c2)on1,0,-
O=C(CSc1nnc(-c2cc3ccccc3cc2O)n1Cc1ccco1)c1ccc(F)cc1,-5.93,0
COc1ccc(NC(=O)/C(Cl)=C(/Cl)S(=O)(=O)Cc2ccccc2)cn1,0,5.5
CCCCN1CC(=O)N2[C@H](c3ccc(Cl)cc3)[C@@H]3C(=O)N(CC)C(=O)[C@@H]3[C@]2(C)C1=O,0,-
COc1nnc(-c2ccc(N3CCCCC3)c(NC(=O)C3CCCCC3)c2)c2ccccc12,-6.2,0
CN(C(=O)COn1nnc2ccc(S(=O)(=O)N3CCOCC3)cc21)c1ccccc1,0,0
COc1ccc(/C=C2\Oc3cc(OCC(=O)N4CCC[C@H]4CO)ccc3C2=O)c(OC)c1,0,-
Cc1noc(C)c1COc1cccc(C(=O)NCCc2c[nH]c3ccccc23)c1,0,0
O=C(c1ccc(F)cc1Cl)N1CCN(S(=O)(=O)c2cccs2)CC1,0,-
CSc1ccc(OC2CCN(Cc3ccccc3)CC2)cc1,0,-
SMILES,KCNQ2 inh,KCNQ2 enhance
O=C(CSc1nc2ccccc2o1)Nc1ccc(N2CCOCC2)cc1,0,-
O=C(C/C=N/OCc1c(Cl)cccc1Cl)c1ccc(Cl)cc1,-7.4,0
CCc1ccc(N/C(SCc2ccccc2C)=C(/C#N)C(=O)NCc2ccco2)cc1,-6.1,0
COc1cc(C2Sc3ccccc3NC3=C2C(=O)OC3)cc(OC)c1OC (stereo unspecified),0,-
Cc1ccc(CN2CCC(C(=O)Nc3cccc(-c4cccc(F)c4)c3)CC2)o1,0,-
COc1cc(/C=N/n2nnnc2N)ccc1OCC(N)=O,0,0
COc1ccc(CNc2nc3nc(C)cc(C)n3n2)cc1OC,0,0
Cc1ccc(N(C)S(=O)(=O)c2ccc(-c3cc(C)no3)s2)cc1,-6.5,0
O=C(CSC1=NCCS1)NC(NC(=O)CSC1=NCCS1)c1ccccc1,0,0
CC1CC(C)CN(c2ccc(C(=O)NCc3ccc4c(c3)OCO4)cc2[N+](=O)[O-])C1 (stereo unspecified),0,8.9
CCOc1ccccc1NC(=O)C(OC(=O)c1ccc(O)cc1)c1ccccc1 (stereo unspecified),0,-
C#CCN(Cc1ccco1)C(=O)c1ccc(OC2CCN(Cc3ccccn3)CC2)cc1,0,-
CCOC(=O)C1CCN(S(=O)(=O)c2ccc(OC)c(C(=O)N3CCCCC3)c2)CC1,0,0
Cc1ccc(-n2nc(C)c(=O)c(-c3ccccc3)c2NC(=O)c2cccs2)cc1,0,-
CCn1c(CNc2ccc(C)cc2)nnc1SCC(=O)NCc1ccccc1,0,-
Cc1cc(C)c(S(=O)(=O)/N=C2\C=C(NS(=O)(=O)c3ccccc3)C(=O)c3ccccc32)c(C)c1,-5.73,0
Nc1c(-c2ccccc2)cnn1-c1ccc(C(=O)O)cc1,0,0
CC(/C=C1\SC(=S)N(CCC(=O)Nc2nc(C)cs2)C1=O)=C\c1ccccc1,0,-
O=C(NCC1CCCO1)c1cccc2ccccc12 (stereo unspecified),0,0
CCOc1ccccc1NC(=O)CSc1nnc(CNC(=O)c2c(F)cccc2Cl)o1,0,0
CCOC(=O)c1c(S(=O)(=O)NCC(=O)NCc2cccc(C)c2)c(C)n(C)c1C,0,0
O=C(Cn1ccc(C(F)(F)F)n1)N=Nc1c(O)[nH]c2ccccc12,0,-
